The values below come from PubChem BioAssay.

Structures are written as SMILES. “And” between values parts separate entries of the source, which are not always exact repeats. Identical values can stand only once. The source made the active and inactive calls.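 The calls were made as follows, unless noted: active = compounds whose cell count with miR-34 switched on is under 0.7 times the count with it off; inactive = the rest.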

The subject of experiment [1] is Aerobactin synthetase IucA (Klebsiella pneumoniae). In words: inhibition of K. pneumoniae IucA enzyme – biochemical, Tocris library, absorbance (AID 1345561; call rule not given here;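 also: 100% = enzyme without compound and 0% = no enzyme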). Particulars: purified IucA enzyme assay, absorbance (OD) read-out; stronger effect = lower value;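 tested at 8 µM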.
A short description of experiment [2]: viability loss with induced miR-34 in A549 – imaging, A549 dox-inducible miR-34, nuclei and caspase counts, primary screen (AID 1347080). To be noted: A549 miR-34 inducible, Hoechst nuclei count, 48 h.
The nature of experiment [3]: galactose survival enhancers in mitochondrial complex I cybrids – cell-based, galactose medium, ATP luminescence, primary screen (AID 1645843;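 active = z-score of at least 1.8 in each of two replicates, scored against plate mean and spread of sample wells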;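 also: positive z means more ATP and so rescue of galactose-driven cybrid death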). To be noted: complex I mutant cybrid cells, 72 h, stronger effect = higher value.
Setting [4] is: stronger effect = lower value, cell number ratio, induced over uninduced.
Setting [5] is: measured here: relative caspase fold change +Dox/-Dox.
Setting [6] is: measured here: total cells with miR-34 induction, stronger effect = lower value.
The mark [7] stands for this setting: measured here: total cells without miR-34 induction.

What is called remaining activity is the signal under treatment as a percentage of the control signal. As to `O[C@H](CNC[C@@H](O)[C@H]1CCc2cc(F)ccc2O1)[C@@H]1CCc2cc(F)ccc2O1`, in experiment [1], the remaining activity is 101% (inactive). The fold change in experiment [2] (setting [4]) was 1.03 (inactive); in experiment [2] (setting [5]), 0.967. The cell count in experiment [2] (setting [6]) came out at 3230; in experiment [2] (setting [7]), 3140. The z-score in experiment [3] is -0.5 (inactive).
For the compound `Cc1nnc(-c2ccc3occ(-c4ccc(S(C)=O)cc4)c3c2)o1` (configuration not stated), the remaining activity in experiment [1] was 113% (inactive). Moreover, the fold change in experiment [2] (setting [4]) is 0.855 (inactive); in experiment [2] (setting [5]) it was 1.35. The values for the cell count in experiment [2] (setting [6]) and in experiment [2] (setting [7]) were 4510 and 5270, respectively. Also, in experiment [3], the z-score is -0.44 (inactive).
Consider `COc1oc(=O)c2cc(N)ccc2c1Cl`, for which the remaining activity in experiment [1] is 95.9% (inactive). Also, the values for the fold change in experiment [2] (setting [4]) and in experiment [2] (setting [5]) were 0.989 (inactive) and 1.44, respectively. Besides, the cell count in experiment [2] (setting [6]) amounted to 8640; in experiment [2] (setting [7]) it was 8740. Also, in experiment [3], the z-score was -0.37 (inactive).
On to `O=C(c1ccc(F)cc1)C1CCN(CCCCc2ccccc2)CC1`, for which the remaining activity in experiment [1] was 113% (inactive). Moreover, the results for the fold change in experiment [2] (setting [4]) and in experiment [2] (setting [5]) were 0.877 (inactive) and 1.29, respectively. Moreover, the cell count in experiment [2] (setting [6]) was 8620; in experiment [2] (setting [7]) it was 9830. In experiment [3], the z-score is -0.88 (inactive).
As to `c1ccc(C(O[C@@H]2CCCN(CCc3ccc4c(c3)OCO4)C2)c2ccccc2)cc1`, the remaining activity in experiment [1] is 119% (inactive). Further, the figures for the fold change in experiment [2] (setting [4]) and in experiment [2] (setting [5]) were 0.989 (inactive) and 1.1, respectively. Also, the cell count was determined as 8350 in experiment [2] (setting [6]) and 8440 in experiment [2] (setting [7]). The z-score in experiment [3] was -0.585 (inactive).
`Ic1cc(-c2ccccc2)ncn1`: the remaining activity in experiment [1] was 120% (inactive). The fold change was 0.965 (inactive) in experiment [2] (setting [4]) and 1.73 in experiment [2] (setting [5]). In addition, the figures for the cell count in experiment [2] (setting [6]) and in experiment [2] (setting [7]) were 8200 and 8500, respectively. Moreover, the z-score in experiment [3] is 0.11 (inactive).
As for `CCCCC1CCC(c2nc(-c3ccncc3)no2)CC1` (configuration not stated), in experiment [1], the remaining activity is 122% (inactive). Further, the fold change was 0.974 (inactive) and 0.949 (inactive) in experiment [2] (setting [4]); 0.608 and 1.14 in experiment [2] (setting [5]). Also, the cell count in experiment [2] (setting [6]) was 5260 and 8140; in experiment [2] (setting [7]), 5400 and 8570. For the same compound, the z-score in experiment [3] is -0.62 (inactive).
Take `CCCCC#Cc1nc(NC)c2ncn([C@@H]3O[C@H](CO)[C@@H](O)[C@H]3O)c2n1`: the remaining activity in experiment [1] is 96.8% (inactive). The fold change was 0.906 (inactive) in experiment [2] (setting [4]) and 0.777 in experiment [2] (setting [5]). For the same compound, the cell count was 8810 in experiment [2] (setting [6]) and 9730 in experiment [2] (setting [7]). For the same compound, in experiment [3], the z-score is -0.21 (inactive).
On to `Cc1c(C(=O)NC2CCCCC2)sc2nc3ccc(N)cc3n12`, for which the remaining activity in experiment [1] was 120% (inactive). The fold change in experiment [2] (setting [4]) was 0.889 (inactive); in experiment [2] (setting [5]), 1.46. Further, the cell count was found to be 5970 in experiment [2] (setting [6]) and 6720 in experiment [2] (setting [7]). For the same compound, the z-score in experiment [3] is -0.625 (inactive).
Take `CC(C)N1Cc2cc(S(C)(=O)=O)ccc2N(CCN2CC=C(c3c[nH]c4cc(F)ccc34)CC2)S1(=O)=O`: in experiment [1], the remaining activity is 110% (inactive). For the same compound, the values for the fold change in experiment [2] (setting [4]) and in experiment [2] (setting [5]) were 0.929 (inactive) and 1.15, respectively. Moreover, the results for the cell count in experiment [2] (setting [6]) and in experiment [2] (setting [7]) were 6990 and 7530, respectively. For the same compound, the z-score in experiment [3] was 0.12 (inactive).
On to `CC(=O)NCCc1c(Cc2ccccc2)[nH]c2ccccc12`, for which the remaining activity in experiment [1] was 105% (inactive). For the same compound, the fold change was 1.03 (inactive) in experiment [2] (setting [4]) and 0.867 in experiment [2] (setting [5]). Also, the cell count in experiment [2] (setting [6]) came out at 7430; in experiment [2] (setting [7]) it was 7230. Besides, the z-score in experiment [3] was 0.025 (inactive).
Take `NC(=O)CCCCn1ccc(NC(N)=NCC(F)(F)F)n1`: in experiment [1], the remaining activity is 98.2% (inactive). Also, the fold change was 0.945 (inactive) in experiment [2] (setting [4]) and 0.965 in experiment [2] (setting [5]). The cell count was 8750 in experiment [2] (setting [6]) and 9250 in experiment [2] (setting [7]). Also, in experiment [3], the z-score is 1.19 (inactive).
As for `c1ccc2oc(C3=NCCN3)cc2c1`, the remaining activity in experiment [1] is 116% (inactive). Moreover, the fold change is 0.904 (inactive) in experiment [2] (setting [4]) and 1.14 in experiment [2] (setting [5]). Moreover, the cell count came to 8470 in experiment [2] (setting [6]) and 9370 in experiment [2] (setting [7]). In addition, in experiment [3], the z-score is 0.405 (inactive).
For `O=Nc1ccc(O)c2ncccc12`, in experiment [1], the remaining activity is 118% (inactive). Also, the fold change in experiment [2] (setting [4]) is 1.09 (inactive); in experiment [2] (setting [5]), 1.32. The figures for the cell count in experiment [2] (setting [6]) and in experiment [2] (setting [7]) were 2920 and 2670, respectively. The z-score in experiment [3] was -1.02 (inactive).
Regarding `CN(C)[C@@H]1CCc2[nH]c3ccc(NC(=O)c4ccc(F)cc4)cc3c2C1`, the remaining activity in experiment [1] is 77.6% (inactive). In addition, the fold change was 0.87 (inactive) in experiment [2] (setting [4]) and 1.77 in experiment [2] (setting [5]). For the same compound, the cell count stood at 8840 in experiment [2] (setting [6]) and 10200 in experiment [2] (setting [7]). Further, the z-score in experiment [3] is 0.495 (inactive).
Regarding `CCCCOC(=O)c1cc2c(cn1)[nH]c1ccccc12`, the remaining activity in experiment [1] is 96.6% (inactive). For the same compound, the values for the fold change in experiment [2] (setting [4]) and in experiment [2] (setting [5]) were 0.861 (inactive) and 0.7, respectively. Further, the cell count in experiment [2] (setting [6]) worked out at 7200; in experiment [2] (setting [7]) it was 8360. In experiment [3], the z-score was 1.05 (inactive).
Regarding `Oc1ccc(-c2nc3cc(O)cc(Br)c3o2)cc1`, the remaining activity in experiment [1] is 98.9% (inactive). In addition, the fold change was 0.904 (inactive) in experiment [2] (setting [4]) and 1.67 in experiment [2] (setting [5]). Also, the cell count in experiment [2] (setting [6]) came out at 8500; in experiment [2] (setting [7]), 9400. In addition, the z-score in experiment [3] is 0.775 (inactive).
`CN1c2cc3c(cc2N=C(c2ccc(C(=O)O)cc2)c2ccccc21)C(C)(C)CCC3(C)C`: in experiment [1], the remaining activity was 106% (inactive). Also, the fold change in experiment [2] (setting [4]) was 0.924 (inactive); in experiment [2] (setting [5]), 2. The cell count in experiment [2] (setting [6]) worked out at 7660; in experiment [2] (setting [7]), 8280. Besides, the z-score in experiment [3] is -0.495 (inactive).
Take `CS(=O)(=O)c1ccc(Cn2c3c(c4cc(F)cc(F)c42)CCCC3CC(=O)O)cc1` (configuration not stated): in experiment [1], the remaining activity is 110% (inactive). Also, the fold change in experiment [2] (setting [4]) is 0.908 (inactive); in experiment [2] (setting [5]), 0.675. Also, the figures for the cell count in experiment [2] (setting [6]) and in experiment [2] (setting [7]) were 8590 and 9460, respectively. The z-score in experiment [3] is 0.655 (inactive).
In the case of `CS/C(N)=C(C#N)/C(C#N)=C(\N)SC`, in experiment [1], the remaining activity is 109% (inactive). The fold change in experiment [2] (setting [4]) was 0.85 (inactive); in experiment [2] (setting [5]), 1.19. The cell count in experiment [2] (setting [6]) is 8330; in experiment [2] (setting [7]) it was 9800. Moreover, the z-score in experiment [3] was -0.595 (inactive).
Take `CCCCNC(=O)[C@@H]1Cc2ccccc2N1C(=O)[C@@H](N)CC`: the remaining activity in experiment [1] is 110% (inactive). The values for the fold change in experiment [2] (setting [4]) and in experiment [2] (setting [5]) were 0.978 (inactive) and 1.76, respectively. For the same compound, the cell count in experiment [2] (setting [6]) stood at 9030; in experiment [2] (setting [7]), 9230. For the same compound, the z-score in experiment [3] was 0.245 (inactive).
As for `CCCn1c(=O)[nH]c2nc(-c3ccc(S(=O)(=O)O)cc3)[nH]c2c1=O`, the remaining activity in experiment [1] was 93.6% (inactive). The fold change in experiment [2] (setting [4]) is 0.829 (inactive); in experiment [2] (setting [5]), 2.26. For the same compound, the cell count in experiment [2] (setting [6]) is 7230; in experiment [2] (setting [7]) it was 8720. The z-score in experiment [3] is 1.45 (inactive).
